Assay in all cases: DAPPL (digital affinity profiling via proximity ligation, sequencing); 10 mM Tris-HCl pH 7.5, 50 mM NaCl, 1 mM DTT, 4% glycerol, room temperature, 30 min; GST-TFs on glutathione beads, 16-mer random dsDNA library, 0.1% formaldehyde crosslink after washing; high values mean tight binding
What all share (conditions): protein: recombinant; tags: N-terminal GST; dsDNA, one strand shown

The target of one experiment is T1, FLI1 (Homo sapiens, UniProt Q01543 1-452).
T1 sequence: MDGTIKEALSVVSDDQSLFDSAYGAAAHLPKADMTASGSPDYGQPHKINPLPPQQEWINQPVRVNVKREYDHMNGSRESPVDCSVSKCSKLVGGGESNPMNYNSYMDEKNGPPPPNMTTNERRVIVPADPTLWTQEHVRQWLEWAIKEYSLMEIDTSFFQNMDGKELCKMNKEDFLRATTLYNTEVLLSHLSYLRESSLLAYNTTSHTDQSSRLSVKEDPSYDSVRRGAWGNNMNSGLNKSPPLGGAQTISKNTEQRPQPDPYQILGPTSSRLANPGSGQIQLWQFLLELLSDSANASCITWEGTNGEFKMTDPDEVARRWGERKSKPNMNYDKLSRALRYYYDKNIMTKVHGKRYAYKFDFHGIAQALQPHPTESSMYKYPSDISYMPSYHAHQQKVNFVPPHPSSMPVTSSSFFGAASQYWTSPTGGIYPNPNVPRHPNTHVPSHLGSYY
The procedure, abridged:
(§1)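 Each value of binding signal is a hexamer's read frequency for a factor divided by the same hexamer's frequency in the tag-only sample. Barcoded, bead-captured GST fusions of human transcription factors made in yeast were pooled with that sample and incubated with 200 nmole of a random double-stranded 16-mer DNA library in Tris/NaCl/DTT/glycerol buffer at room temperature for 30 min. Washing, 0.1% formaldehyde crosslinking, proximity ligation, PCR and Illumina NextSeq500 sequencing followed.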

For the next experiment, the target named is T2, ELK1 (Homo sapiens, UniProt P19419 1-428).
T2 sequence: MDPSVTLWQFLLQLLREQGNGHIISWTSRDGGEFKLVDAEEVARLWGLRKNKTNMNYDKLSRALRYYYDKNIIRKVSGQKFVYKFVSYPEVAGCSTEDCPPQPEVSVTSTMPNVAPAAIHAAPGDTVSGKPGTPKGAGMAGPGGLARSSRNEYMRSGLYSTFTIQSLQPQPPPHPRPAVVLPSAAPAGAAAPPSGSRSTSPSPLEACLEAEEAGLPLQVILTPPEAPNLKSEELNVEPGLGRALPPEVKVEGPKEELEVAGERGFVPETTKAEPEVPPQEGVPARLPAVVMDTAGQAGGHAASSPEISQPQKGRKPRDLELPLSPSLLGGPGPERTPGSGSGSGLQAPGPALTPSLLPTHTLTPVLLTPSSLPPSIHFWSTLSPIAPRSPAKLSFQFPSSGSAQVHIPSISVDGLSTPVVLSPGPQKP
An outline of the steps:
as §1

Another experiment addresses T3, GABPA (Homo sapiens, UniProt Q06546 1-454).
T3 sequence: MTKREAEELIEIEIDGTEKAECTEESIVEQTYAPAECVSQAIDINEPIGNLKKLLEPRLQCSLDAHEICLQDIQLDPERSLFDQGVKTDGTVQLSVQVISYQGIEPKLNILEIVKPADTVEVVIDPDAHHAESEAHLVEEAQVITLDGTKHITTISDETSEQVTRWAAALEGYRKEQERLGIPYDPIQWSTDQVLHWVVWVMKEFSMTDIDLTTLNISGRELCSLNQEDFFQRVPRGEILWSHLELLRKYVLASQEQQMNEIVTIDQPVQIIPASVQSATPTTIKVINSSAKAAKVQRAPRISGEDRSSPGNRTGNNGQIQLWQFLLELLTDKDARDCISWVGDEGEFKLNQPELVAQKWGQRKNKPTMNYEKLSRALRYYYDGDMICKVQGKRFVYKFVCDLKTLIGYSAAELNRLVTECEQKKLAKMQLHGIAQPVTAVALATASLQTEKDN
The procedure, abridged:
as §1

The target in another experiment is T4, ERG (Homo sapiens, UniProt P11308 1-479).
T4 sequence: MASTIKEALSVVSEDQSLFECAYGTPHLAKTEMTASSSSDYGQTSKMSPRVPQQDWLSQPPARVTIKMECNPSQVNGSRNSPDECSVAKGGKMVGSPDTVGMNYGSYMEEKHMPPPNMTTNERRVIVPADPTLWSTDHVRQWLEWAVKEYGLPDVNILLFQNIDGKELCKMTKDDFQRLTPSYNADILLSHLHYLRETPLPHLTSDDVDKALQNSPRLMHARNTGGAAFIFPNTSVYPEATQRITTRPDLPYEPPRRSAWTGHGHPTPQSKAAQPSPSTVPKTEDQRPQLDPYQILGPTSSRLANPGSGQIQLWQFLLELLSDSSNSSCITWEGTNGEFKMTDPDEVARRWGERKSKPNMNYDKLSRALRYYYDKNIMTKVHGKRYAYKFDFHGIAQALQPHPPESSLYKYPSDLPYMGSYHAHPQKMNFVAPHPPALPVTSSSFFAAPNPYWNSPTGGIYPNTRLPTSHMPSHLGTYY
An outline of the steps:
as §1

The target of another experiment is ELF1 (Homo sapiens, UniProt P32519 1-619). The procedure, abridged: as §1
The target in another experiment is T5, EHF (Homo sapiens, UniProt Q9NZC4 1-300).
T5 sequence: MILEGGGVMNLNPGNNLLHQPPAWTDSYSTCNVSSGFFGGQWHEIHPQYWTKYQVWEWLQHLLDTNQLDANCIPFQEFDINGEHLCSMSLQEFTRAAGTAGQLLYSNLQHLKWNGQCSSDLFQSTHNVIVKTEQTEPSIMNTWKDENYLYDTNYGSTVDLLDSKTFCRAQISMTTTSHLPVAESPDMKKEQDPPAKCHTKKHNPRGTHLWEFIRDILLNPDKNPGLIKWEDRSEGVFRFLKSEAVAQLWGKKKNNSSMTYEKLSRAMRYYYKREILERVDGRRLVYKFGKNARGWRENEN
An outline of the steps:
as §1

The next experiment concerns the target SPI1 (Homo sapiens, UniProt P17947 1-270). An outline of the steps: as §1
A further experiment concerns the target SPIB (Homo sapiens, UniProt Q01892 1-262). The procedure, abridged: as §1
For another experiment, the target named is T6, ELK3 (Homo sapiens, UniProt P41970 1-407).
T6 sequence: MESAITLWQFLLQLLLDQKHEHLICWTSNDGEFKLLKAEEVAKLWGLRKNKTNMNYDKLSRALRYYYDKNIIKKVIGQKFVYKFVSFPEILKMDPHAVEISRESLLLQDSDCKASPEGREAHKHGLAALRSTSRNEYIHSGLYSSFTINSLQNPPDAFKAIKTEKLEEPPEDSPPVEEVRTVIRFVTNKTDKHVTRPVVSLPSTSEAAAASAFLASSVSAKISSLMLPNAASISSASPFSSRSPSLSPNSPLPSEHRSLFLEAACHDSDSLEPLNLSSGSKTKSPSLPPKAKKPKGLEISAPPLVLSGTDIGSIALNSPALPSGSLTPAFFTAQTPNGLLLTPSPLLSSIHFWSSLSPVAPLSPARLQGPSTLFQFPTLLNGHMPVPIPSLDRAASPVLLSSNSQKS
An outline of the steps:
as §1

Another experiment deals with T7, FEV (Homo sapiens, UniProt Q99581 1-238).
T7 sequence: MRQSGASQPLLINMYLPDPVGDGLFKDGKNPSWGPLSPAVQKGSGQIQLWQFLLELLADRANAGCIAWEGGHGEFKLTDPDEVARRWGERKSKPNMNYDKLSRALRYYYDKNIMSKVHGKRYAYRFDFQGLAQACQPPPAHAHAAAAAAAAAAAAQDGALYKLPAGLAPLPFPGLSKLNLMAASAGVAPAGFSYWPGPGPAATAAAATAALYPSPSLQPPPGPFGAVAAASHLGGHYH
The procedure, abridged: as §1

The next experiment concerns the target ETV5 (Homo sapiens, UniProt P41161 1-510). An outline of the steps: as §1
For another experiment, the target named is T8, SPIC (Homo sapiens, UniProt Q8N5J4 1-248).
T8 sequence: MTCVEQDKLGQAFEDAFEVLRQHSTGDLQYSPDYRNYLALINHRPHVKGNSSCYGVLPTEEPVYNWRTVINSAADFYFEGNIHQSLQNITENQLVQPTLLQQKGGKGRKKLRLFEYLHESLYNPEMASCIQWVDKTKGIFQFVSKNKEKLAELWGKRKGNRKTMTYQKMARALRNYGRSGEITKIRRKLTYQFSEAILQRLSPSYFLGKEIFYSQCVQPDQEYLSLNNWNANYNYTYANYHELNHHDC
An outline of the steps:
as §1

Another experiment deals with ELF4 (Homo sapiens, UniProt Q99607 1-663). An outline of the steps: as §1
The next experiment deals with T9, ELK4 (Homo sapiens, UniProt P28324-2 1-405).
T9 sequence: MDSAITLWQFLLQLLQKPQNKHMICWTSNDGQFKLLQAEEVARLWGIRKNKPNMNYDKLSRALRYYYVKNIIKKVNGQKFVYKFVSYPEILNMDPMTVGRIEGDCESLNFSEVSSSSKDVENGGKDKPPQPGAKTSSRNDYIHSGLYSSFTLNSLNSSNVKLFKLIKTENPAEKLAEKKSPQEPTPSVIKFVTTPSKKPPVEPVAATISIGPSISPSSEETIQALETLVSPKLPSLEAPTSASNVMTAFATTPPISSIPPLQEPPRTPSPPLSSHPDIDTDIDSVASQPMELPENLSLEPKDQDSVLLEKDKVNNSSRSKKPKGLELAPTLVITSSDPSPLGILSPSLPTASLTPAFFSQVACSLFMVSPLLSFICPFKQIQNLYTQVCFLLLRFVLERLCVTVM
The procedure, abridged: as §1

In a further experiment the target is T10, ETV2 (Homo sapiens, UniProt O00321 1-342).
T10 sequence: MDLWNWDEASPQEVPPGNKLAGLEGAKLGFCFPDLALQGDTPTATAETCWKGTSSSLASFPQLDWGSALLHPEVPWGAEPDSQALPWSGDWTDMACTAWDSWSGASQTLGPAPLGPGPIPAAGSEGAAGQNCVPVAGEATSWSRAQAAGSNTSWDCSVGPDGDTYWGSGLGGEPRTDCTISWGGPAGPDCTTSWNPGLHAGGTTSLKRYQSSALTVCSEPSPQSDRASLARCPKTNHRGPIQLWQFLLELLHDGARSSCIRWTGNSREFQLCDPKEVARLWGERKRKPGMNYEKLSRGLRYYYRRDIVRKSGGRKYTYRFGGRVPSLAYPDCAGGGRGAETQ
The procedure, abridged: as §1

A further experiment deals with T11, ELF3 (Homo sapiens, UniProt P78545 1-371).
T11 sequence: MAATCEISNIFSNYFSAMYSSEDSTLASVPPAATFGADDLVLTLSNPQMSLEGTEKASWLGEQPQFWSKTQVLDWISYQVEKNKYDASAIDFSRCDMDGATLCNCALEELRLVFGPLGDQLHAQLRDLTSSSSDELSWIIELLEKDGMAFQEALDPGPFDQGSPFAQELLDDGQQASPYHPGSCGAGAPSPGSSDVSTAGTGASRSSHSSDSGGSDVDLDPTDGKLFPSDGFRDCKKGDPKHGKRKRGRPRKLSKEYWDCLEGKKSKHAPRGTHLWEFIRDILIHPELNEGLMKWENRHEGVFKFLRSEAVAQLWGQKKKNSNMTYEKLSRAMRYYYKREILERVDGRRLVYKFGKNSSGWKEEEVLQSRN
The procedure, abridged: as §1

Another experiment addresses ETV1 (Homo sapiens, UniProt P50549 1-477). An outline of the steps: as §1

Sequence of SPIB (Q01892 whole entry): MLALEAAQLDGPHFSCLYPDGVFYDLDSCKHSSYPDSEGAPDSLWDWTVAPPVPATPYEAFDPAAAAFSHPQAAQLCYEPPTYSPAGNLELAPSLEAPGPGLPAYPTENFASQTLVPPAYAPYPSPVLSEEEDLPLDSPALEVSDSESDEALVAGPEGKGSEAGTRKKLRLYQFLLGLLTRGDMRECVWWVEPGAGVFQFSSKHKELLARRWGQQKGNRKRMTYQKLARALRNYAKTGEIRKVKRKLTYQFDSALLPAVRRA
Sequence of ELF4 (Q99607 whole entry): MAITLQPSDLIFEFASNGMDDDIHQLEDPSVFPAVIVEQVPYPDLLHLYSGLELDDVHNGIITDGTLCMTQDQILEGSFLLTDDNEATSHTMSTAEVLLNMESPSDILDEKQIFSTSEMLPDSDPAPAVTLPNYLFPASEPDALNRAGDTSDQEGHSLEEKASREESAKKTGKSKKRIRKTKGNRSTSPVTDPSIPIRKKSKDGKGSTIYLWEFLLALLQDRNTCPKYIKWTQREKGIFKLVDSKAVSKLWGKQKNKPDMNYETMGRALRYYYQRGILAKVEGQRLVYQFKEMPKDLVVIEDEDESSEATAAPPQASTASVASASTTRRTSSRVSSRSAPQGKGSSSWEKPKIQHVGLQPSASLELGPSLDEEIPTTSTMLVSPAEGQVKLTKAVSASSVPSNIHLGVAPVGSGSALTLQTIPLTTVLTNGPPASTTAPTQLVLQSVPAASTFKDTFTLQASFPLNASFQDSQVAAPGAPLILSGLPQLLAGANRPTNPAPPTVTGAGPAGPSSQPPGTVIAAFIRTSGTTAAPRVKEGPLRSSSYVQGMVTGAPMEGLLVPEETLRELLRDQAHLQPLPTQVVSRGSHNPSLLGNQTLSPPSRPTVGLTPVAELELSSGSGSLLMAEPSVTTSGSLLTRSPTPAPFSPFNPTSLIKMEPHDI
Sequence of ETV1 (P50549 whole entry): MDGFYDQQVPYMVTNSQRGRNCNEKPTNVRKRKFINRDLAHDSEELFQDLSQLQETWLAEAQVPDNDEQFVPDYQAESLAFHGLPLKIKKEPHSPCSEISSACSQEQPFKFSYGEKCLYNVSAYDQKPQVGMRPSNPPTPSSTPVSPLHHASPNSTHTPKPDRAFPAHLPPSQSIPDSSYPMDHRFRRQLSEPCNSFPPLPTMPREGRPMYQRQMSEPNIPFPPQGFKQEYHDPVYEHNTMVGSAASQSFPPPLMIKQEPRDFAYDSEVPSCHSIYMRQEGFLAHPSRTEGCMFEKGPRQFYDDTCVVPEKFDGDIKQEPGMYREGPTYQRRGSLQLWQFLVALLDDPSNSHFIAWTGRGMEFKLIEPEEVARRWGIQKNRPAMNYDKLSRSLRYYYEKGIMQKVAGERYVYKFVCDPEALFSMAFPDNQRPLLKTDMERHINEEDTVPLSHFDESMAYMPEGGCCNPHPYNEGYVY
Sequence of ETV5 (P41161 whole entry): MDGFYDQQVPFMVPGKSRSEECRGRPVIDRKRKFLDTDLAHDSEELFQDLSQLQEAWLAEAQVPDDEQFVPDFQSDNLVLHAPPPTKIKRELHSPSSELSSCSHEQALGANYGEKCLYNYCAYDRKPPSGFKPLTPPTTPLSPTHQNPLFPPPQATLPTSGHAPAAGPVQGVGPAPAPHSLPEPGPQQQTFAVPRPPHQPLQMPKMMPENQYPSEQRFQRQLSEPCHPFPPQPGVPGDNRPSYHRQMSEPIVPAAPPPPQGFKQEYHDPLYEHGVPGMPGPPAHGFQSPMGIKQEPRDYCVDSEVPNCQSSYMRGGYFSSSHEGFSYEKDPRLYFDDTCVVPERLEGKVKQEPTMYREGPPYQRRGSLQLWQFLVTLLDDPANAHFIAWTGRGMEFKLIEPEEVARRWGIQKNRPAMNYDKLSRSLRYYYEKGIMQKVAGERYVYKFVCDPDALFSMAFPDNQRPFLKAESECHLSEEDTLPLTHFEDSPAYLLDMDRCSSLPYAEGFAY
Sequence of ELF1 (P32519 whole entry): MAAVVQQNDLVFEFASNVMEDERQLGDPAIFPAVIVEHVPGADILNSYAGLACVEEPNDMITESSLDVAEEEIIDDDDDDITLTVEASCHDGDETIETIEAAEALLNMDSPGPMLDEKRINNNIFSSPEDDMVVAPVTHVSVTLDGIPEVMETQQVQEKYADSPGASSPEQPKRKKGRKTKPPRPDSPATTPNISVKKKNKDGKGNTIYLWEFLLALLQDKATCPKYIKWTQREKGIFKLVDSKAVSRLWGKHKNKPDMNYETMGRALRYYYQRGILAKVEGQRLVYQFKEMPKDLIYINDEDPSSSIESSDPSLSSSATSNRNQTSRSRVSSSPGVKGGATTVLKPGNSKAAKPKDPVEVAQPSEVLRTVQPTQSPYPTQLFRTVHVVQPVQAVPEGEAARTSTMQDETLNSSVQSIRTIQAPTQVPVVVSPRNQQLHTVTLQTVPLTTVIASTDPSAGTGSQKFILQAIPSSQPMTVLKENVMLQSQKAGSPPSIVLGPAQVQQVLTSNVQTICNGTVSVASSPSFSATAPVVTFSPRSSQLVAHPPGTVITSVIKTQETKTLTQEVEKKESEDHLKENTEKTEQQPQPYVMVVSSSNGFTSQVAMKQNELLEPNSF

For the sequence CGGTTC, the binding signal with FLI1 is 1.3 fold enrichment (6-mer frequency, TF over GST control); with ELK1, 1.43 fold enrichment (6-mer frequency, TF over GST control); with GABPA, 1.19 fold enrichment (6-mer frequency, TF over GST control); with ERG it was 1.28 fold enrichment (6-mer frequency, TF over GST control); with ELF1 it was 1.27 fold enrichment (6-mer frequency, TF over GST control); with EHF, 1.27 fold enrichment (6-mer frequency, TF over GST control). Moreover, the binding signal was 1.3 fold enrichment (6-mer frequency, TF over GST control) in the experiment with SPI1; 1.33 fold enrichment (6-mer frequency, TF over GST control) with SPIB; 1.35 fold enrichment (6-mer frequency, TF over GST control) with ELK3; 1.42 fold enrichment (6-mer frequency, TF over GST control) in the experiment with FEV; 1.31 fold enrichment (6-mer frequency, TF over GST control) in the experiment with ETV5; 1.2 fold enrichment (6-mer frequency, TF over GST control) with SPIC. Moreover, the binding signal with ELF4 was 1.19 fold enrichment (6-mer frequency, TF over GST control); with ELK4, 1.29 fold enrichment (6-mer frequency, TF over GST control); with ETV2 it was 1.39 fold enrichment (6-mer frequency, TF over GST control); with ELF3, 1.33 fold enrichment (6-mer frequency, TF over GST control); in the experiment with ETV1, 1.39 fold enrichment (6-mer frequency, TF over GST control).

For the sequence CGCACT, the binding signal is 1.12 fold enrichment (6-mer frequency, TF over GST control) with FLI1; 1.33 fold enrichment (6-mer frequency, TF over GST control) with ELK1; 1.28 fold enrichment (6-mer frequency, TF over GST control) in the experiment with GABPA; 1.21 fold enrichment (6-mer frequency, TF over GST control) with ERG; 1.22 fold enrichment (6-mer frequency, TF over GST control) with ELF1; 1.29 fold enrichment (6-mer frequency, TF over GST control) with EHF. Moreover, the binding signal with SPI1 is 1.41 fold enrichment (6-mer frequency, TF over GST control); in the experiment with SPIB it was 1.27 fold enrichment (6-mer frequency, TF over GST control); in the experiment with ELK3, 1.24 fold enrichment (6-mer frequency, TF over GST control); with FEV, 1.32 fold enrichment (6-mer frequency, TF over GST control); in the experiment with ETV5, 1.28 fold enrichment (6-mer frequency, TF over GST control); with SPIC it was 1.04 fold enrichment (6-mer frequency, TF over GST control). The binding signal in the experiment with ELF4 is 1.29 fold enrichment (6-mer frequency, TF over GST control); in the experiment with ELK4, 1.1 fold enrichment (6-mer frequency, TF over GST control); with ETV2, 1.29 fold enrichment (6-mer frequency, TF over GST control); in the experiment with ELF3 it was 1.26 fold enrichment (6-mer frequency, TF over GST control); with ETV1, 1.23 fold enrichment (6-mer frequency, TF over GST control).

Values taken from article PMC7862700, “An all-to-all approach to the identification of sequence-specific readers for epigenetic DNA modifications on cytosine”.
